The results in this text go back to PubChem BioAssay.

Assay [1] is described as follows: HepG2 liver cancer cell viability effects, profiling panel, resazurin fluorescence, 24 h, PK04 Diversity Set (AID 1172). The following applies: higher = more signal. (In general: Resazurin is reduced to fluorescent resorufin, in cell work by metabolically active cells.)
A short description of assay [2]: basal S. cerevisiae growth modulation, no modifier, primary screen, OD600, strain BY4716, 24 h, basal condition (AID 1173). The following applies: OD600, 24 h, higher = more signal, called active from +8 up or from −8 down.
Assay [3] is described as follows: MM1S myeloma cell viability, profiling panel, resazurin fluorescence, basal, 24 h, PK04 Diversity Set (AID 1174).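 Further: MM1S multiple myeloma cell line.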 The following applies: higher = more signal, called active from +8 up or from −8 down.
In assay [4] the target is Dihydroorotate dehydrogenase (quinone), mitochondrial (Plasmodium falciparum (isolate 3D7)) (UniProt Q08210). The assay can be described thus: PfDHODH enzyme inhibitors, primary screen, biochemical, C-terminal His tag, absorbance 600 nm (AID 1175).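 Further: recombinant parasite enzyme with a five histidine tag at its C terminus.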 The following applies: DCIP absorbance 600 nm, higher = more signal, called active from +8 up or from −8 down.
Assay [5] can be described thus: S. cerevisiae RM11-1a growth modifiers, primary screen, strain RM11-1a, OD600, basal, 24 h (AID 1177).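 Further: cultures grown under basal conditions with no added stressor.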 The following applies: OD600, 24 h, higher = more signal, called active from +8 up or from −8 down.
Assay [6] in a line: E. coli acrAB mutant growth effects, primary screen, E. coli filamentation inducers, strain DRC39, OD650, 24 h (AID 1178).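 Further: growth measured as culture turbidity by optical density at 650 nm.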 The following applies: higher = more signal, called active from +8 up or from −8 down.
Assay [7] is described as follows: E. coli acrAB mutant growth effects, primary screen, E. coli filamentation inducers, strain DRC39, OD650, 48 h (AID 1179).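 Further: screen aims at cell division blockers that make cells filament.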 The note with it: E. coli DRC39 delta-acrAB growth, higher = more signal, called active from +8 up or from −8 down.
Assay [8] can be described thus: RPMI8226 myeloma cell viability, profiling panel, resazurin fluorescence, basal, 24 h, PK04 Diversity Set (AID 1180).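 Further: RPMI8826 multiple myeloma cell line at 5000 cells per well.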 The note with it: higher = more signal.
In assay [9] the target is E3 ubiquitin-protein ligase XIAP (Homo sapiens) (UniProt P98170). Description: XIAP binders, primary screen, biophysical, small-molecule microarray, fluorescence 635 nm (AID 1181).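 Further: score merges 667 nm emission and signal to noise over triplicate slides.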 The following applies: small-molecule microarray binding, higher = more signal.
Assay [10] concerns XIP peptide (Xip251-270) binding. Description: small-molecule binders of XIP peptide, primary screen, biochemical, small-molecule microarray, fluorescence 635/667 nm, 0.1 µg/mL protein (AID 1182). The following applies: fluorescent protein binding, 635 nm, higher = more signal, called active from +8 up or from −8 down.
A further assay has as its system XIP peptide (Xip251-270). The assay can be described thus: small-molecule binders of XIP peptide, primary screen, biochemical, small-molecule microarray, fluorescence 635/667 nm, 0.5 µg/mL protein (AID 1183). The following applies: small-molecule microarray binding, fluorescence 635 nm; higher = more signal.
A short description of assay [11]: Plasmodium falciparum growth inhibition, primary screen, strain 3D7, DAPI fluorescence, 100 nL (AID 1184).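 Further: parasites grown inside human red blood cells in medium with human serum.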 The note with it: P. falciparum 3D7 growth, 3 d, higher = more signal.
The target of assay [12] is Homeobox protein Hox-A13 (Mus musculus) (UniProt Q62424). The assay can be described thus: inhibitors of HoxA13-DNA binding, primary screen, biochemical, fluorescence polarization, labeled oligonucleotide (AID 1185). The note with it: 15 min, higher = more signal, called active from +8 up or from −8 down. For orientation: Polarisation of emitted light reports the rotation of a fluorescent probe.

The source made the active and inactive calls.

E3 ubiquitin-protein ligase XIAP (Homo sapiens), sequence (P98170 whole entry, looked up): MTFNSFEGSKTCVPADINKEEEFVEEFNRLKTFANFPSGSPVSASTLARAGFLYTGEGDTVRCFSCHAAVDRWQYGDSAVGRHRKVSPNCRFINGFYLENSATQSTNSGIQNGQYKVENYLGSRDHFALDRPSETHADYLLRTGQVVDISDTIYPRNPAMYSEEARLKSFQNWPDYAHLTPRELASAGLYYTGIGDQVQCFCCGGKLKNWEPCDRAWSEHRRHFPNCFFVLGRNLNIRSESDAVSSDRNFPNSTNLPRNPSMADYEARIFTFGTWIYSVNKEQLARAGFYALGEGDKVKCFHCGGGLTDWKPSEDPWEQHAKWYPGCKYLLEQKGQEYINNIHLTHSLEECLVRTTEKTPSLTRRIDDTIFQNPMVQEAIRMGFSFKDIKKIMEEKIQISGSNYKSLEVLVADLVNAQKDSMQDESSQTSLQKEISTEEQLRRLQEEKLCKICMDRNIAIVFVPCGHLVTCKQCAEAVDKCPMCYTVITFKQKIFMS
Dihydroorotate dehydrogenase (quinone), mitochondrial (Plasmodium falciparum (isolate 3D7)), sequence (Q08210 whole entry, looked up): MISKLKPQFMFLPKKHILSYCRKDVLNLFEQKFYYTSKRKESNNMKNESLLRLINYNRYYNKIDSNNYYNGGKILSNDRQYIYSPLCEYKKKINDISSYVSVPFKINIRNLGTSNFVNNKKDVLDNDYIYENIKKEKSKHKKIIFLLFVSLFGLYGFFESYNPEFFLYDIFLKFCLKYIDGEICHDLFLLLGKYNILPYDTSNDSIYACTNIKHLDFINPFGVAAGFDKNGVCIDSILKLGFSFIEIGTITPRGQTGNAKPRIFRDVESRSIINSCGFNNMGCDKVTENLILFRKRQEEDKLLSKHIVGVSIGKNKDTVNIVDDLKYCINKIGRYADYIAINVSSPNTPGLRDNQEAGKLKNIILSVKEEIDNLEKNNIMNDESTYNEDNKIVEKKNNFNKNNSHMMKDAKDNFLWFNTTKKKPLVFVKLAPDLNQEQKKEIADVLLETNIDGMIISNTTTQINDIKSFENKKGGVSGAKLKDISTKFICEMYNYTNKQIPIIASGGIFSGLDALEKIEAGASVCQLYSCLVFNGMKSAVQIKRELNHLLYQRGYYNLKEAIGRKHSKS
Homeobox protein Hox-A13 (Mus musculus), sequence (Q62424 whole entry, looked up): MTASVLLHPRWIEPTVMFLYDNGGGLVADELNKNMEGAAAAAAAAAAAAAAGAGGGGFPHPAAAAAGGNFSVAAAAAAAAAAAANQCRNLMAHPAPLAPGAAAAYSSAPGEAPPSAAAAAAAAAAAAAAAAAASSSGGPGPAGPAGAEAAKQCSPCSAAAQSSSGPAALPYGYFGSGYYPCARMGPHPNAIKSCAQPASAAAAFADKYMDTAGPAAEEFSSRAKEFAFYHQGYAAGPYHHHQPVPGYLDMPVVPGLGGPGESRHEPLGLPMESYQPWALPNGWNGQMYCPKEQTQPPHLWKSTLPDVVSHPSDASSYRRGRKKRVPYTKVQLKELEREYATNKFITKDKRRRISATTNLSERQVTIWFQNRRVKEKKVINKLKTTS

For `CO[C@H]1COC(=O)[C@H](C)COC(=O)[C@H](Cc2ccccc2)NC(=O)CC=C[C@H]1C`, the z-score in [1] was 0.492; in [2], -1.3 (inactive); in assay [3], 0.62 (inactive); in assay [5], -0.954 (inactive); in [6], 0.192 (inactive); in [7], 0.144 (inactive). Besides, the z-score in assay [8] was 0.254; in assay [11], 0.724; in assay [12] it was 0.57 (inactive). The composite z-score in assay [4] was -0.393 (inactive); in assay [9] it was -0.267; in assay [10], -0.454 (inactive); in the assay with XIP peptide (Xip251-270), 0.613.
With `C[C@@H]1CC[C@H]2C(=O)N3CCC[C@H]3C(=O)N2[C@H]1c1ccc(Br)cc1`, the z-score in [1] was 1.55; in assay [2], -0.654 (inactive); in assay [3], 0.864 (inactive); in assay [5], 0.393 (inactive); in [6], 0.898 (inactive); in assay [7], 0.8 (inactive). The z-score in [8] is 0.506; in [11], 0.371; in [12], 0.0636 (inactive). Besides, the composite z-score in assay [4] is 0.238 (inactive); in assay [9], -0.193; in [10] it was 0.557 (inactive); in the assay on XIP peptide (Xip251-270), -0.374.
For the compound `CO[C@H]1COC(=O)[C@@H](C)COC(=O)[C@H](Cc2ccccc2)NC(=O)CC=C[C@H]1C`, the z-score in assay [1] was 0.495; in assay [2], -1.05 (inactive); in assay [3], 1.06 (inactive); in assay [5], -1.48 (inactive); in [6], 0.586 (inactive); in [7], 0.274 (inactive). Besides, the results for the z-score in assay [8], in [11] and in assay [12] were 0.794, -0.178 and 0.485 (inactive), respectively. The composite z-score is 0.234 (inactive) in [4], -0.0293 in [9], -0.0968 (inactive) in assay [10] and 0.172 with XIP peptide (Xip251-270).
As to `COC(=O)C1=C(C)N(Cc2ccccc2)c2c(C(=O)OC)c(C(=O)OC)c(C(=O)OC)c(=O)n2[C@@H]1c1ccccc1`, the z-score is 1.23 in [1]; -1.71 (inactive) in [2]; -0.364 (inactive) in assay [3]; -1.05 (inactive) in [5]; -0.0311 (inactive) in [6]; 0.0198 (inactive) in assay [7]. Moreover, the z-score is 0.512 in [8], 0.149 in assay [11] and -2.2 (inactive) in [12]. The composite z-score is 0.295 (inactive) in assay [4], -0.0841 in [9], 0.17 (inactive) in [10] and -0.0775 in the assay on XIP peptide (Xip251-270).
`CO[C@@H]1COC(=O)[C@H](COCc2ccccc2)NC(=O)CC=C[C@@H](C)[C@H](OC)COC(=O)[C@H](COCc2ccccc2)NC(=O)CC=C[C@H]1C`: the z-score in assay [1] is 0.784; in assay [2], -0.173 (inactive); in [3], 1.28 (inactive); in assay [5], 0.371 (inactive); in assay [6], 2.23 (inactive); in assay [7], -0.0924 (inactive). For the same compound, the z-score in assay [8] was 0.415; in [11], -0.989; in assay [12], 0.421 (inactive). Further, the composite z-score in assay [4] is 0.946 (inactive); in [9], 0.378; in assay [10] it was 0.271 (inactive); in the assay with XIP peptide (Xip251-270), -0.713.
With `CCN1C(C)=C(C(=O)OC)[C@@H](c2ccccc2)N2C(=O)[C@](O)(C(=O)OC)[C@@H](c3ccccc3)C(C(C)=O)=C12`, the z-score in assay [1] was -0.267; in assay [2] it was -2.6 (inactive); in assay [3], 1.43 (inactive); in assay [5], -1.84 (inactive); in assay [6] it was -0.891 (inactive); in assay [7], -2 (inactive). Further, the z-score in [8] was 0.554; in assay [11] it was -1.56; in [12], -1.27 (inactive). The composite z-score was -5.15 (inactive) in assay [4], -0.0167 in [9], -0.192 (inactive) in assay [10] and -1.35 in the assay on XIP peptide (Xip251-270).
For `CO[C@H]1COC(=O)[C@@H](Cc2ccccc2)NC(=O)[C@@H](C)COC(=O)CC=C[C@@H]1C`, the z-score in assay [1] was 0.344; in [2] it was -1.14 (inactive); in assay [3], 1.1 (inactive); in [5], -0.213 (inactive); in assay [6], 1.24 (inactive); in assay [7], 0.639 (inactive). Besides, the results for the z-score in [8], in [11] and in assay [12] were 0.763, -0.0923 and -0.866 (inactive), respectively. Moreover, the composite z-score is 0.0602 (inactive) in assay [4], 0.785 in assay [9], -0.404 (inactive) in assay [10] and 0.43 with XIP peptide (Xip251-270).
As to `Cc1ccc(S(=O)(=O)N[C@H]2COC(=O)CC=C[C@H](C)COC(=O)N[C@@H](C)C(=O)CC=C[C@@H]2C)cc1`, the z-score is 0.115 in assay [1]; -0.949 (inactive) in assay [2]; 1.71 (inactive) in assay [3]; -0.698 (inactive) in assay [5]; 0.583 (inactive) in [6]; 0.286 (inactive) in assay [7]. In addition, the z-score was 1.06 in [8], -1.23 in [11] and -1.11 (inactive) in assay [12]. For the same compound, the composite z-score in assay [4] is 0.32 (inactive); in [9], -0.0282; in assay [10], -0.478 (inactive); with XIP peptide (Xip251-270), 0.619.
Consider `CCC(=O)[C@]12O[C@@]3([C@@H]4C(=O)OCC[C@@H]41)N(CC)C(C)=C(C(=O)OC)[C@@H](c1ccccc1)N3C2=O`, for which the z-score in assay [1] was 0.121; in [2], -2.81 (inactive); in assay [3], -0.01 (inactive); in assay [5], -0.805 (inactive); in assay [6], -0.772 (inactive); in [7] it was 0.09 (inactive). In addition, the z-score in assay [8] was 0.74; in assay [11], -1.06; in assay [12], -0.864 (inactive). The composite z-score is -0.191 (inactive) in assay [4], 0.0178 in assay [9], 0.592 (inactive) in [10] and -0.499 in the assay with XIP peptide (Xip251-270).
In the case of `COc1cccc([C@@H]2[C@@H](C)CC[C@H]3C(=O)N4[C@H](c5cccc(OC)c5)[C@@H](C)CC[C@H]4C(=O)N23)c1`, the z-score in assay [1] is 1.96; in [2] it was -2.76 (inactive); in assay [3] it was 1.24 (inactive); in assay [5], -3.28 (inactive); in [6] it was 0.697 (inactive); in [7], -1.17 (inactive). Besides, the z-score in assay [8] is 1.42; in [11], 0.137; in [12], -1.96 (inactive). Moreover, the composite z-score in assay [4] was -1.35 (inactive); in assay [9], -0.0599; in assay [10] it was -0.142 (inactive); in the assay with XIP peptide (Xip251-270), 0.379.
With `CCN1C(C)=C(C(=O)OC)[C@@H](c2ccccc2)N2C(=O)[C@@]3(C(=O)OC)O[C@@]12[C@@H]1C(=O)N(c2ccccc2)C(=O)[C@@H]13`, the z-score was 0.392 in assay [1]; -1.07 (inactive) in assay [2]; 0.839 (inactive) in assay [3]; -0.85 (inactive) in assay [5]; -0.631 (inactive) in assay [6]; -0.21 (inactive) in [7]. For the same compound, the z-score in assay [8] is 1.21; in assay [11], -0.425; in assay [12], -0.559 (inactive). Moreover, the composite z-score in assay [4] is 0.295 (inactive); in assay [9], -0.18; in assay [10], 0.357 (inactive); in the assay with XIP peptide (Xip251-270) it was 0.9.
